Compounds with a hit are over-represented: about 4.1% of the library has one in this group of screens.
DAX1 inh-1: DAX1 (NR0B1) inhibition, primary screen | HEK293T StAR-luciferase reporter, SF-1/DAX-1 repression relief | inhibition, % at 6.8 µM | 1.1% of 370,000 active;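 active means inhibition above the mean over all tested compounds plus 3 SD, cut at about 3.6% in these data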;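 further: 0% = DAX-1 cells with DMSO and 100% = cells lacking DAX-1 with DMSO; higher inhibition means more luminescence from relief of DAX-1 repression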
DAX1 inh-2: NR0B1 (DAX1) inhibition; 0.99% of 340,000 active; HEK293 Gal4-DAX1 luciferase reporter, luminescence; P51843; AID 504766; inhibition, % at 6.75 µM;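 active means inhibition above the mean over all tested compounds plus 3 SD, cut at about 4.2% in these data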;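 further: 0% = DAX1-transfected cells with DMSO and 100% = empty-vector control cells with DMSO; inhibition shows as a rise in luminescence from relieved DAX1 repression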
Target sequence (P51843 207-470 limits assumed): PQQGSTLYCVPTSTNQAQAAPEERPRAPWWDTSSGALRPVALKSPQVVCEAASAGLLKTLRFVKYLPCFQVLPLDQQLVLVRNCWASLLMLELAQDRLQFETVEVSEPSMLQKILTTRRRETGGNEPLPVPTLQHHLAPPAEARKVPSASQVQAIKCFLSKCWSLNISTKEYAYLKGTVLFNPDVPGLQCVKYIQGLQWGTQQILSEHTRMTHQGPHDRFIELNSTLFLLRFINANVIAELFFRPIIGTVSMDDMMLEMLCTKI
hcDAF12 agonist: H. contortus DAF-12 activation, primary screen; HEK293 hcDAF-12 lit1-tk-luc reporter, luminescence; 0% DMSO, 100% Δ7-dafachronic acid; activation, % at 6.8 µM; 1.4% of 370,000 active;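 active means activation above the mean of all tested compounds plus 3 SD, cut at about 5.5% in these data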;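 further: 100% = response to 3 µM Δ7-dafachronic acid high control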
hgDAF12 agonist: agonists of H. glycines DAF-12 nuclear receptor; HEK293 GAL4-hgDAF12 UAS-luciferase reporter, agonist luminescence; normalized to butyrate control; activation, % at 6.8 µM; 1.8% of 370,000 active;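 active means activation above a cutoff set at the mean of all screened compounds plus 3 SD, cut at about 10% in these data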;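 further: 0% = DMSO wells and 100% = sodium butyrate wells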
ssDAF12 agonist: activates DAF-12 receptor from parasite S. stercoralis | 1% of 370,000 active | HEK293 ssDAF-12/GRIP1 lit1-tk-luc reporter, luminescence; % of 3 µM dafachronic acid response | activation, % at 6.8 µM | AID 652126;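 active means activation above the mean over all tested compounds plus 3 SD, cut at about 0.9% in these data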;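 further: 0% = DMSO-only wells and 100% = 3 µM delta7-dafachronic acid wells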
hgDAF12 ag: hgDAF-12 agonism, confirmation assay. HEK293 GAL4-hgDAF12 luciferase reporter, agonist mode; percent of butyrate response. 80% of 3,300 active. shares compounds with hgDAF12 agonist. activation, % at 6.8 µM;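 active means mean activation over triplicate wells above the hit cutoff derived from the earlier primary screen, cut at about 11% in these data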;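 further: 0% = DMSO low control and 100% = 2 mM sodium butyrate high control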
LXR ag 2: activates human LXR-beta, counter-screen for DAF-12 agonists; shares compounds with hgDAF12 agonist; HEK293 Gal4-LXR luciferase reporter, 24 h; activation, % at 6.8 µM; 3,300 tested, under 10 active; AID 743051;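 active means mean activation of the triplicate above a set limit carried over from the primary screen, none filed active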
* marks the source's active call; other numbers are inactive results; . = not tested or not shown.

SMILES	DAX1 inh-1	DAX1 inh-2	hcDAF12 agonist	hgDAF12 agonist	ssDAF12 agonist	hgDAF12 ag	LXR ag 2
Cc1ccc(C)n1-c1nccc(-c2cccs2)n1	0	2	5	1	0	.	.
CC(C)(C)N(Cc1cn(Cc2ccccc2)nn1)S(=O)(=O)c1ccccc1Br	0	.	-1	3	-1	.	.
CCN(CC)c1ccc(NC(=S)NC(=O)c2ccco2)cc1	3	0	0	16*	-2	6	0
Cc1nc(C)c(-c2csc(Nc3cccc(O)c3)n2)s1	1	0	3	23*	0	14*	1
CN(C)c1ccc(C=C2C(=O)OC(C)(C)OC2=O)cc1	-1	1	-1	1	0	.	.
COc1cccc(C(=O)Nc2nc3ccccc3s2)c1	3	3	6.3*	17*	2.4*	20*	1
c1csc(CNc2ncnc3ccc(-c4ccc5c(c4)OCO5)cc23)n1	.	.	2	1	-1	.	.
Cc1ccc(C(=O)c2coc3ccc(O)cc23)cc1	4	2	5	18*	1.1*	22*	1
O=C(O)c1cccc(-c2nnn(Cc3ccccc3)n2)c1	2	-1	5.7*	15*	1	11*	1
COC(=O)CSc1nnc(-c2cccs2)o1	0	.	-1	3	-1	.	.
COc1ccc(C(=O)Nc2nc3ccccc3s2)cc1OC	3	2	3	19*	0	14*	1
COc1ccc(OCc2cc(C(=O)N3CCCCCCC3)no2)c(Cl)c1	2	2	1	6	0	.	.
Cc1nc2cc(NC(=O)Nc3ccc(Br)cc3)ccc2o1	1	1	2	13*	-1	10	1
Cc1ccccc1OCCNC(=O)c1ccc2ccccc2n1	3	3	2	15*	0	12*	1
O=C(NN1C(=O)c2ccccc2NC1c1ccco1)c1ccc([N+](=O)[O-])cc1 (centres undefined)	0	1	1	18*	-1	0	0
C#CCn1c2ccccc2c(=O)n1C(C)C	0	.	1	2	-1	.	.
CN(C)c1ccc(C(C#N)c2ccccc2)nn1 (centres undefined)	2	0	6.1*	21*	2.1*	1	0
Cc1nc2c(oc3ccccc32)c(=O)o1	1	2	6.1*	14*	0	9	0
COC(=O)C1=C(C)N(Cc2cccc(C(F)(F)F)c2)C(=NCc2ccccc2C(F)(F)F)NC1c1cccc(F)c1 (centres undefined)	-1	.	-1	3	-1	.	.
CCC(C)NC(=O)c1ccc2c(Cl)c3c(nc2c1)CCC3 (centres undefined)	3	5.7*	0	18*	-1	9	0
COc1ccccc1NC(=O)c1ccc(Br)o1	0	1	2	4	-1	.	.
O=C(NC1CCCc2c1cnn2-c1ccc(F)cc1F)c1cccs1 (centres undefined)	.	.	-3	-5	-2	.	.
CN1[C@H](Cc2ccccc2)COc2cc(N3CCSCC3)ccc2S1(=O)=O	-2	.	0	-2	-1	.	.
Cc1ccc(C(=O)N2CCC(Oc3cccnc3)CC2)cc1	0	.	-1	-5	-1	.	.
COc1ccc(COc2ccc3ccc(=O)oc3c2)cc1	1	1	3	20*	0	14*	1
SMILES	DAX1 inh-1	DAX1 inh-2	hcDAF12 agonist	hgDAF12 agonist	ssDAF12 agonist	hgDAF12 ag	LXR ag 2
CCn1c(SCC(=O)Nc2nc(-c3ccc(C)cc3)cs2)nnc1-c1ccccc1	1	0	1	1	-2	.	.
CC(=O)c1ccc(NC(=O)c2noc3c2CCCCC3)cc1	3.8*	2	2	14*	1	17*	1
O=C(CSc1nnc(-c2cccs2)n1Cc1ccco1)Nc1ccc(Oc2ccccc2)cc1	-1	.	-2	-6	-2	.	.
N#Cc1ccc(C(=O)Nc2nnc(-c3ccco3)o2)cc1	0	0	0	7	-2	.	.
CCn1c2ccccc2c2nnc(SCCN3CCOCC3)nc21	-1	-1	-2	1	-1	.	.
O=C(O[C@H]1CC[C@@]23CCCN2C(=O)CCC[C@H]3C1)N1CCN(c2ccccc2)CC1	.	.	-1	-2	-2	.	.
O=C(Nc1nc2c(s1)C(=O)CCC2)c1ccccc1	3	0	5	16*	0	17*	1
COc1ccc(-c2csc(N=C(N)N)n2)cc1	2	1	2	16*	-1	11*	0
O=C(c1cc(F)ccc1F)N1CCCC(c2nc(-c3cccs3)no2)C1 (centres undefined)	1	.	-2	5	-1	.	.
CCC1CCc2c([nH]c3ccccc3c2=O)O1 (centres undefined)	0	4	0	0	0	.	.
CC(C)Cc1nnc(NC(=O)Nc2ccccc2)s1	2	0	2	21*	-2	14*	0
O=S1(=O)c2ccc(Br)cc2OC2CCCC[C@@H]2N1Cc1ccccc1 (some centres undefined)	-1	.	0	2	-1	.	.
COc1ccc(/C=C/C(=O)c2ccccc2)c(OC)c1	2	4	5	14*	1	14*	1
O=C(COc1ccc(F)c(Cl)c1)N[C@H]1CCCN(CC2CC2)C1	.	.	4	-2	0	.	.
CCc1c(-c2cccc(F)c2)ncn1CCc1ccccc1OC	-3	.	-3	-4	-2	.	.
O=C(N/N=C/c1sc(=O)n(-c2ccccc2)c1Cl)c1ccccc1	0	0	2	24*	0	16*	1
O=C(CCCN1C(=O)/C(=C\c2cccs2)SC1=S)Nc1ccc(C(=O)O)cc1	0	0	-2	2	-2	.	.
Cn1cc(SCC(=O)Nc2nccs2)c2ccccc21	4.4*	3	2	20*	0	14*	0
O=C1C=C(N2CCCCCC2)C(=O)N1c1ccc(Cl)cc1	2	4	5	15*	0	5	1
CCCC(=O)OC/C(O)=C(\C#N)c1nc2ccccc2[nH]1	-1	0	1	-6	-1	.	.
CC(C)[C@H](NC(=O)OCc1ccccc1)C(=O)N[C@@H](Cc1ccccc1)C1(O)CN(C)C(C(=O)NCc2ccccn2)CO1 (some centres undefined)	.	.	-1	-2	-2	.	.

High-throughput results: PubChem, The Scripps Research Institute Molecular Screening Center
